pPAFAH FP inh: pPAFAH (human) enzyme inhibition; Q13093; recombinant pPAFAH, FP-rhodamine probe fluorescence polarization; inhibition, % at 3.39 µM; actives 1.5% (n = 330,000);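 active means inhibition above the mean inhibition across the screen plus 3 SD, cut at about 25% in these data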;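 further: inhibitors block binding of the rhodamine activity-based probe so polarization drops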
DAGLB inhibitor: blocks human DAGLB lipase activity. Q8NCG7. HEK293T DAGLB membrane lysate, EnzChek fluorogenic substrate. inhibition, % at 5.17 µM. actives 0.059% (n = 340,000). AID 504411; in the data active means inhibition above about 34%
HTRA1 inhibitor: blocks human HTRA1 serine peptidase | Q92743 | recombinant HTRA1, FP-rhodamine activity-based probe, fluorescence polarization | inhibition, % at 5.96 µM | actives 0.5% (n = 340,000); in the data active means inhibition above about 36%
PAFAH2 FP inh: inhibitors of human PAFAH2. Q99487. recombinant PAFAH2, FP-rhodamine activity probe, fluorescence polarization. inhibition, % at 3.39 µM. actives 0.99% (n = 340,000). AID 492956;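 active means inhibition above the mean over all tested compounds plus 3 SD, cut at about 30% in these data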;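 further: inhibitors block probe labeling of enzyme so polarization drops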
PAFAH1B3 FP inh: blocks human PAF acetylhydrolase 1B catalytic subunit 3; Q15102; recombinant PAFAH1B3, FP-rhodamine probe, fluorescence polarization; inhibition, % at 3.39 µM; actives 0.28% (n = 340,000); AID 492972;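 active means inhibition above the screen-wide average of all tested compounds plus 3 SD, cut at about 25% in these data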
Target sequence (Q15102 whole entry, looked up): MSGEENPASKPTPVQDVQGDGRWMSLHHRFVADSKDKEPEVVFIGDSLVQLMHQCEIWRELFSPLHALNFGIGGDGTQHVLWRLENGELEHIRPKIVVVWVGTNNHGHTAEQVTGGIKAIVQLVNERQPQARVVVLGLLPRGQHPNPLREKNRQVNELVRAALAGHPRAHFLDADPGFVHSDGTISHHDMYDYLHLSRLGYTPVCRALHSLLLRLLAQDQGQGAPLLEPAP
PAFAH1B2 FP inh: inhibitors of human PAFAH1B2. actives 1.2% (n = 340,000). recombinant PAFAH1B2, FP-rhodamine activity probe, fluorescence polarization. inhibition, % at 3.39 µM;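 active means inhibition above the mean of all tested compounds plus 3 SD, cut at about 24% in these data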
Target sequence (P68402 whole entry, looked up): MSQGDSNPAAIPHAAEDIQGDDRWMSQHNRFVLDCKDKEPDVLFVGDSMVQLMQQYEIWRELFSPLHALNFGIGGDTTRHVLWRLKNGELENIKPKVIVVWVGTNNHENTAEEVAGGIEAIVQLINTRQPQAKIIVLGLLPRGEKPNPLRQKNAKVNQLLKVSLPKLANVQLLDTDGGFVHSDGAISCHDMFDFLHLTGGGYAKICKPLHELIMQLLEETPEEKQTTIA
PAFAH2 confirm: PAFAH2 (human) inhibition, confirmed. shares compounds with PAFAH2 FP inh. recombinant PAFAH2, FP-rhodamine activity probe, fluorescence polarization. inhibition, % at 3.39 µM. actives 65% (n = 2,300);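 active means mean inhibition over three repeats above a set limit taken from the earlier primary screen, cut at about 30% in these data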;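 further: inhibitor blocks binding of rhodamine activity probe so polarization falls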
Of the large screens only hits and unclear results are named; the others gave an inactive call (follow-up assays come after a bar, where shown). Compounds with a hit are over-represented: about 2.8% of the library has one in this group of screens.

CCOc1ccccc1C(=O)OCC(=O)NCC1CCCCC1	PAFAH2 FP inh 44.3 | PAFAH2 confirm 48.1
COc1cc(/C=N/NS(=O)(=O)c2ccc(C)c([N+](=O)[O-])c2)cc([N+](=O)[O-])c1O	none
O=C(O)C(Cc1ccccc1)N1C(=O)c2c(Cl)c(Cl)c(Cl)c(Cl)c2C1=O (stereo not given)	PAFAH2 FP inh 31.7 | PAFAH2 confirm inactive
COc1ccc(NC(=O)CCCc2nnc3n(C)c(=O)c4sccc4n23)cc1	none
Cc1ccc(C(=O)OCC(=O)NCc2cccs2)cc1C	PAFAH2 FP inh 54.3 | PAFAH2 confirm 50.9
CN(C)c1cccc(C(=O)N2CCCC(CCC(=O)N3CCN(c4ccccn4)CC3)C2)c1 (stereo not given)	none
Cc1ccc2c(c1)cc1c(=O)n(CC(=O)NCCN3CCCC3)nc(C)n12	none
COc1cccc(/C=C/C(=O)OCC(=O)NCCC2=CCCCC2)c1	PAFAH2 FP inh 46 | PAFAH2 confirm 31
COc1ccc(NC(=O)c2ccc(S(=O)(=O)N3CCCC3)cc2)cc1OC	none
Cn1ccc(C(=O)OCC(=O)Nc2ccccc2)n1	PAFAH2 FP inh 72.6 (no result: pPAFAH FP inh) | PAFAH2 confirm 77.5
COc1cccc(NC(=O)COC(=O)C2CC2)c1	PAFAH2 FP inh 68.9 | PAFAH2 confirm 56.9
Cc1cccc(C)c1NC(=O)COC(=O)c1ccc2[nH]c3c(c2c1)CCCC3	PAFAH2 FP inh 70.4 | PAFAH2 confirm 62.1
Cc1nn(-c2ccccc2)c(Cl)c1/C=N/NC(=O)c1ccc(NS(=O)(=O)c2cccs2)cc1	none (no result: DAGLB inhibitor, HTRA1 inhibitor, PAFAH2 FP inh, PAFAH1B3 FP inh, PAFAH1B2 FP inh)
O=C(COC(=O)c1ccco1)NC1CCCCC1	PAFAH2 FP inh 79.8 | PAFAH2 confirm 67.9
CC1CC1C(=O)N(CCC1=CCCCC1)c1c(N)n(Cc2ccccc2)c(=O)[nH]c1=O (stereo not given)	none
O=C(O)C1CSC(c2ccco2)N1 (stereo not given)	PAFAH2 FP inh 32 | PAFAH2 confirm inactive
O=C(O)CN1C(=O)/C(=C\c2ccccc2OCc2ccc(Cl)cc2)SC1=S	PAFAH2 FP inh 30.1 | PAFAH2 confirm inactive
CCOc1ccc(N(C)C(=O)CCc2nnc3ccc(N4CCCCC4)nn23)cc1	none
CCO[C@@H]1OC(C(=O)N2CCCCCCC2)=C[C@H](C2CCCCC2)[C@H]1CCCO	none
Cc1c2ccccc2cc[n+]1CCCS(=O)(=O)[O-]	none
Cc1ccc(NC(=O)COC(=O)c2sccc2C)cc1S(=O)(=O)N1CCOCC1	PAFAH2 FP inh 80.8 | PAFAH2 confirm 72.2
O=C1c2ccccc2[C@@H]2C[C@@H](O)[C@H](Nc3cccc(C(F)(F)F)c3)CCN12	PAFAH2 FP inh 39.6 | PAFAH2 confirm 29.7
O=Cc1cc2cc3c(cc2nc1Cl)OCCO3	none (no result: DAGLB inhibitor, HTRA1 inhibitor, PAFAH2 FP inh, PAFAH1B3 FP inh, PAFAH1B2 FP inh)
CCOc1ccccc1/C=N/NC(=O)c1c(C)nc2ccc(Br)cn12	none
O=C(COC(=O)/C=C/c1ccccc1)NCCC1=CCCCC1	PAFAH2 FP inh 46 | PAFAH2 confirm 44
Nc1cccc(C(=O)OCC(=O)NC2CCCc3ccccc32)c1 (stereo not given)	PAFAH2 FP inh 52.6 | PAFAH2 confirm inactive
CN(C)S(=O)(=O)c1cccc(C(=O)OCC(=O)Nc2ccccc2OC(F)F)c1	PAFAH2 FP inh 33.0 | PAFAH2 confirm inactive
Cc1ccc(C)c(OCCC(=O)OC(C)C(=O)Nc2c(C)n(C)n(-c3ccccc3)c2=O)c1 (stereo not given)	none
N=C1/C(=C\c2ccc(-c3cc(Cl)cc(Cl)c3)o2)C(=O)N=C2SC=C(c3ccccc3)N12	none
CCN(CC)C(=O)Oc1ccc(Br)cc1C(=O)Nc1ccc(F)cc1F	none
CC1=C(C#N)C(=O)NC(=O)/C1=C\c1ccc(-c2cc(C)c(C)cc2[N+](=O)[O-])o1	PAFAH2 FP inh 32 (no result: pPAFAH FP inh) | PAFAH2 confirm inactive
O=C(NCCc1ccc(C(F)(F)F)cc1)C1CCC(=O)N(CCCc2ccccc2)C1 (stereo not given)	PAFAH2 FP inh 53.0 | PAFAH2 confirm 53.4
C=C1CCN([C@H](C(=O)OCc2ccc(C)cc2)C(C)C)S(=O)(=O)c2ccccc21	PAFAH2 FP inh 126.0 | PAFAH2 confirm inactive

High-throughput results (PubChem)
